Results published in PubChem BioAssay AID1159580 (chemical genetic matrix, 2015).
The whole screen tested about 5,500 compounds, of which about 2,000 (36%) were called active. Not shown: some 18% with an inconclusive outcome. Rule as the data show it: active = normalized growth mostly below about 0.91 (no sharp cut-off); inconclusive = no clear call, values can overlap the other calls; inactive = mostly above about 0.92. The list shows a part of the results.

Experiment: chemical genetic growth profiling, strain panel (AID 1159580);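 also: tested at 20 µM; growth read once vehicle control cultures reached saturation at 30 °C; 1 = growth at the plate median or of vehicle wells; lower values mean less growth of the strain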
Conditions: growth OD

Measured: normalized growth

CC1(C)C(=O)[C@@H]2O[C@@H]2[C@@]2(C)C1C[C@@H](O)[C@]1(C)C2CC[C@@]2(C)[C@H](c3ccoc3)OC(=O)C3OC321 (some centres not stated)
inactive: S. cerevisiae deletion strains, locus YJL187C, strain SWE1, hits give low values 0.994 | S. cerevisiae deletion strains, locus YJR043C, strain POL32, hits give low values 0.998 | S. cerevisiae deletion strains, locus YJR066W, strain TOR1, hits give low values 0.926 | S. cerevisiae deletion strains, locus YKL009W, strain mrt4, hits give low values 1.02 | S. cerevisiae deletion strains, locus YKL068W, hits give low values 0.993 | S. cerevisiae deletion strains, locus YKL085W, strain MDH1 (second series), hits give low values 0.997 | S. cerevisiae deletion strains, locus YKL085W, strain MDH1, hits give low values 0.997 | S. cerevisiae deletion strains, locus YKL160W, strain elf1, hits give low values 0.998 | S. cerevisiae deletion strains, locus YKR001C, strain vps1, hits give low values 0.979 | S. cerevisiae deletion strains, locus YKR026C, strain gcn3, hits give low values 0.995 | S. cerevisiae deletion strains, locus YKR091W, strain srl3, hits give low values 0.992 | S. cerevisiae deletion strains, locus YLL001W, strain dnm1, hits give low values 0.99 | S. cerevisiae deletion strains, locus YLL026W, hits give low values 0.99 | S. cerevisiae deletion strains, locus YLL041C, strain sdh2, hits give low values 0.999 | S. cerevisiae deletion strains, locus YLR027C, strain aat2, hits give low values 0.984 | S. cerevisiae deletion strains, locus YLR039C, strain RIC1, hits give low values 1.11 | S. cerevisiae deletion strains, locus YLR058C, strain SHM2, hits give low values 0.997 | S. cerevisiae deletion strains, locus YLR102C, strain apc9, hits give low values 0.987 | S. cerevisiae deletion strains, locus YLR113W, strain HOG1, hits give low values 1.01 | S. cerevisiae deletion strains, locus YLR221C, strain rsa3, hits give low values 0.999 | S. cerevisiae deletion strains, locus YLR258W, strain gsy2, hits give low values 1.02 | S. cerevisiae deletion strains, locus YLR262C, strain YPT6 (second series), hits give low values 0.973 | S. cerevisiae deletion strains, locus YLR268W, strain sec22, hits give low values 0.987 | S. cerevisiae deletion strains, locus YLR320W, strain mms22, hits give low values 0.998 | S. cerevisiae deletion strains, locus YLR330W, strain CHS5, hits give low values 1 | S. cerevisiae deletion strains, locus YLR342W, strain FKS1 (second series), hits give low values 0.992 | S. cerevisiae deletion strains, locus YLR342W, strain FKS1, hits give low values 0.999 | S. cerevisiae deletion strains, locus YLR357W, strain rsc2, hits give low values 0.968 | S. cerevisiae deletion strains, locus YLR370C, strain arc18, hits give low values 0.995 | S. cerevisiae deletion strains, locus YLR371W, strain rom2, hits give low values 0.982 | S. cerevisiae deletion strains, locus YLR384C, strain iki3, hits give low values 1.02 | S. cerevisiae deletion strains, locus YLR418C, strain cdc73, hits give low values 0.919 | S. cerevisiae deletion strains, locus YML016C, strain PPZ1, hits give low values 1.01 | S. cerevisiae deletion strains, locus YML032C, strain rad52, hits give low values 0.994 | S. cerevisiae deletion strains, locus YML120C, strain ndi1, hits give low values 1 | S. cerevisiae deletion strains, locus YML124C, strain tub3, hits give low values 0.996 | S. cerevisiae deletion strains, locus YMR058W, strain fet3, hits give low values 1 | S. cerevisiae deletion strains, locus YMR078C, strain ctf18, hits give low values 0.994 | S. cerevisiae deletion strains, locus YMR125W, strain sto1, hits give low values 1 | S. cerevisiae deletion strains, locus YMR129W, hits give low values 1 | S. cerevisiae deletion strains, locus YMR205C, strain PFK2, hits give low values 0.999 | S. cerevisiae deletion strains, locus YMR223W, strain ubp8, hits give low values 0.979 | S. cerevisiae deletion strains, locus YMR231W, strain pep5, hits give low values 0.98 | S. cerevisiae deletion strains, locus YMR263W, strain SAP30, hits give low values 0.974 | S. cerevisiae deletion strains, locus YMR307W, strain GAS1, hits give low values 0.938 | S. cerevisiae deletion strains, locus YNL067W, strain RPL9B, hits give low values 0.982 | S. cerevisiae deletion strains, locus YNL071W, strain lat1, hits give low values 0.998 | S. cerevisiae deletion strains, locus YNL183C, strain NPR1, hits give low values 0.951 | S. cerevisiae deletion strains, locus YNL209W, strain ssb2, hits give low values 1.01 | S. cerevisiae deletion strains, locus YNL233W, strain BNI4, hits give low values 0.99 | S. cerevisiae deletion strains, locus YNL248C, strain rpa49, hits give low values 0.991 | S. cerevisiae deletion strains, locus YNL250W, strain rad50, hits give low values 0.982 | S. cerevisiae deletion strains, locus YNL271C, strain bni1, hits give low values 0.989 | S. cerevisiae deletion strains, locus YNL298W, strain CLA4, hits give low values 0.971 | S. cerevisiae deletion strains, locus YNL307C, strain MCK1, hits give low values 0.967 | S. cerevisiae deletion strains, locus YNL322C, strain KRE1 (second series), hits give low values 1 | S. cerevisiae deletion strains, locus YNR049C, strain mso1, hits give low values 1.01 | S. cerevisiae deletion strains, locus YNR052C, strain pop2, hits give low values 0.964 | S. cerevisiae deletion strains, locus YOL006C, strain TOP1, hits give low values 0.992 | S. cerevisiae deletion strains, locus YOL012C, strain htz1 0.956 | S. cerevisiae deletion strains, locus YOL147C, strain pex11, hits give low values 0.988 | S. cerevisiae deletion strains, locus YOR001W, strain rrp6, hits give low values 1.02 | S. cerevisiae deletion strains, locus YOR061W, strain CKA2, hits give low values 1.01 | S. cerevisiae deletion strains, locus YOR069W, strain VPS5, hits give low values 1 | S. cerevisiae deletion strains, locus YOR070C, strain gyp1, hits give low values 0.992 | S. cerevisiae deletion strains, locus YOR080W, strain dia2, hits give low values 0.988 | S. cerevisiae deletion strains, locus YOR083W, strain WHI5, hits give low values 0.992 | S. cerevisiae deletion strains, locus YOR106W, strain vam3, hits give low values 0.995 | S. cerevisiae deletion strains, locus YOR136W, strain idh2, hits give low values 0.975 | S. cerevisiae deletion strains, locus YOR144C, strain elg1, hits give low values 0.985 | S. cerevisiae deletion strains, locus YOR184W, strain ser1, hits give low values 0.978 | S. cerevisiae deletion strains, locus YOR231W, strain MKK1, hits give low values 0.983 | S. cerevisiae deletion strains, locus YOR265W, strain rbl2, hits give low values 0.983 | S. cerevisiae deletion strains, locus YOR270C, strain vph1, hits give low values 0.946 | S. cerevisiae deletion strains, locus YOR290C, strain snf2, hits give low values 0.968 | S. cerevisiae deletion strains, locus YOR316C, strain cot1, hits give low values 0.992 | S. cerevisiae deletion strains, locus YPL051W, strain arl3, hits give low values 0.986 | S. cerevisiae deletion strains, locus YPL078C, strain atp4, hits give low values 1.01 | S. cerevisiae deletion strains, locus YPL106C, strain sse1, hits give low values 1 | S. cerevisiae deletion strains, locus YPL240C, strain hsp82, hits give low values 1.01 | S. cerevisiae deletion strains, locus YPL256C, strain CLN2, hits give low values 0.952 | S. cerevisiae deletion strains, locus YPR119W, strain clb2, hits give low values 0.982 | S. cerevisiae deletion strains, locus YPR141C, strain kar3, hits give low values 0.992 | S. cerevisiae deletion strains, locus YPR163C, strain tif3, hits give low values 0.979 | S. cerevisiae deletion strains, locus YPR167C, strain met16, hits give low values 0.982 | S. cerevisiae deletion strains, strain wtn01, hits give low values 0.999 | S. cerevisiae strains, strain wild type, hits give low values 0.994
